# Calls of active or inactive are those of the source. No stated cut-off is given here; in the data, active means inhibition above about 65%; inactive means the rest.
# Tested on: Antitargets
# Assay: Fam108b inhibitors and proteome off-target selectivity – biochemical, gel-based ABPP, recombinant soluble Fam108b, HTS hits, complex proteome, late-stage follow-up (AID 588651);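 further: Fam108b spiked into mouse brain membrane proteome; tested at 20 µM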
# Details: FP-rhodamine labeling in proteome
row,Structure (SMILES),outcome
1,CC1=CC(=O)c2c(O)ccc(O)c2C1=O,inactive
2,Oc1ccc(C2Nc3cccc4cccc(c34)N2)c(O)c1,inactive
3,Nc1ccc2nc(-c3cccc(-c4nc5ccc(N)cc5[nH]4)c3)[nH]c2c1,inactive
4,CCN(CC)c1ccc(C2Nc3cccc4cccc(c34)N2)c(O)c1,inactive
5,Oc1c(Cl)cc(Cl)c(Cl)c1Cc1c(O)c(Cl)cc(Cl)c1Cl,inactive
6,COc1ccc(NC(=S)Nc2ccc3nsnc3c2)cc1,inactive
7,Oc1cccc2cc3cccc(O)c3c(O)c12,active
8,CCc1ccc(S(=O)(=O)N=C2C=C(Sc3ncn[nH]3)C(=O)c3ccccc32)cc1,inactive
9,O=C(Nc1ccc(N2CCCC2)c(S(=O)(=O)Nc2cccc(C(F)(F)F)c2)c1)c1cccs1,inactive
10,O=C1c2ccccc2-c2onc3ccc(NCCCn4ccnc4)c1c23,inactive
11,Cc1cc(C)nc(SCc2ccc(C(=O)NN=Cc3cccc(O)c3O)cc2)n1,active
12,O=C(NCC1CC1)c1ccc(Nc2nc3ccc(Br)cc3[nH]2)cc1,inactive
13,CC1(C)CC(=O)C2=C(C1)c1c(ccc3ccccc13)NC2c1cc([N+](=O)[O-])cc([N+](=O)[O-])c1O (centres undefined),inactive
14,Cc1cccc(N=Cc2nc(-c3ccccc3Br)oc2O)n1,inactive
15,CN(c1ccccc1)S(=O)(=O)c1ccc(NC(=O)c2ccc(-c3ccccc3)cc2)cc1,inactive
16,COc1cccc(C=NNC(=O)c2[nH]c(C)c(C(=O)NN=Cc3cccc(OC)c3O)c2C)c1O,active
17,Fc1ccc2nc(Nc3nc4cc5c(cc4s3)OCO5)sc2c1,inactive

row,Structure (SMILES),outcome
1,CCOc1cc(/C=C2\C(=O)N(c3nc(-c4ccc(Br)cc4)cs3)N=C2c2ccccc2)ccc1O,active
2,COc1cc(-c2nc(-c3ccc4c(c3)-c3ccccc3S4(=O)=O)c(-c3ccccc3)[nH]2)cc(OC)c1O,inactive
3,Cc1ccc(C)c(-n2c3nc(=O)[nH]c(=O)c-3cc3cc([N+](=O)[O-])ccc32)c1,inactive
4,O=c1cc(-c2ccc(O)c(-c3c(O)cc(O)c4c(=O)cc(-c5ccc(O)cc5)oc34)c2)oc2cc(O)cc(O)c12,active
5,O=C(Nc1ccc2[nH]c(=S)sc2c1)Nc1ccccc1F,inactive
6,O=C(Nc1cccc(-c2csc(Nc3ccc(Cl)cc3)n2)c1)c1cc([N+](=O)[O-])cc(C(F)(F)F)c1,inactive
7,O=c1oc(-c2ccccc2Cl)nc2ccsc12,inactive
8,O=C1C(Cl)=C(N2CCC(C(=O)O)CC2)C(=O)c2ccccc21,inactive
9,Cc1ccc(S(=O)(=O)N=C2C=C(Sc3ncn[nH]3)C(=O)c3ccccc32)cc1,inactive
10,Cc1ccc(S(=O)(=O)Nc2ccccc2C(=O)Nc2nc(-c3ccc(F)cc3)cs2)cc1,inactive
11,O=C(Nc1cccc(C(F)(F)F)c1)Nc1ccc(N2CCCC2)c(S(=O)(=O)Nc2ccccc2Cl)c1,active
12,CC1CCN(S(=O)(=O)c2ccc(C(=O)Nc3ccccc3-c3nc4ccccc4[nH]3)cc2)CC1,inactive
13,Cc1nc2scc(-c3ccc(Cl)cc3)c2c(=O)o1,inactive
14,Cc1c(O)ccc(C=NNc2nc(-c3cccnc3)nc3ccccc23)c1O,active
15,Oc1ccc(C=NNc2ccnc3cc(Cl)ccc23)cc1O,inactive
16,Oc1ccc(C=NNc2ccnc3cc(Cl)ccc23)c(O)c1O,active
17,O=C(CCCSc1ccccc1)Nc1nc(-c2ccco2)c(-c2ccco2)s1,inactive

# From PubChem BioAssay AID588651 (The Scripps Research Institute Molecular Screening Center, 2011)
